Bioassay records (PubChem)
Shown are actives, neighbours in structure and some others; about 0.4% of the full set was active somewhere.
Rab7 wt GTP bind: modulators of GTP binding to Rab7, primary screen, biochemical, wildtype, multiplex bead flow cytometry; GTP binding activity (percent of control), % at 10 µM; AID 758, 2007; 190,000 tested, 0.055% active; Rab7 GTPase wild type (dog), Bodipy-FL-GTP binding; GST-Rab7 beads, fluorescent GTP binding; actives lie on both sides; untreated = 100%, excess cold GTP = 0%;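 active means fluorescent GTP binding to Rab7 beads changed by at least 20 points from the 100% baseline, either direction, mostly lower; inconclusive means compound itself probably fluorescent, or too few beads counted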;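 further: median green fluorescence of bound Bodipy-FL-GTP per Rab7 bead population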
Rac1 act GTP bind: GTP binding modulators of activated mutant Rac1, primary screen, biochemical, bead-based flow cytometry, multiplex, fluorescent GTP; GST-Rac1 activated beads; actives lie on both sides; 100% means binding = to untreated wells; Ras-related C3 botulinum toxin substrate 1 (Homo sapiens), P63000; 190,000 tested, 0.11% active; percent activity (GTP binding), % at 10 µM;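 active means GTP binding at least 20 percentage points away from the 100% baseline, in either direction, so actives lie on both sides; inconclusive means Compound likely fluorescent itself, or too few beads counted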
HRas wt GTP bind: modulators of GTP binding to HRas wildtype, primary screen, biochemical, bead-based flow cytometry, multiplex. GTPase HRas (Homo sapiens), P01112. GST-Ras wt beads, Bodipy-FL-GTP binding; actives lie on both sides. GTP binding activity, % at 10 µM. 190,000 tested, 0.14% active. AID 759, 2007;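 active means GTP binding activity at least 20% away from the 100% baseline, either lowered as inhibitor or raised as activator; inconclusive means flagged as likely green fluorescent, judged across all proteins in the well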;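 further: 0% = unlabeled GTP competition control and 100% = no-compound control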
Target sequence (P01112 whole entry, looked up): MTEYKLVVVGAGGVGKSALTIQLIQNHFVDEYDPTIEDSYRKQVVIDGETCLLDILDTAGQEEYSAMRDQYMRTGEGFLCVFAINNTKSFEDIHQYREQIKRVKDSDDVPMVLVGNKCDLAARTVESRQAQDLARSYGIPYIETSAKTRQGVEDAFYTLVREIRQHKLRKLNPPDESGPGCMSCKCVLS
Rab2 wt GTP: modulators of GTP binding to Rab2A wildtype, primary screen, biochemical, dog, bead-based flow cytometry, multiplex; Ras-related protein Rab-2A (Canis lupus familiaris), P61105; GST-Rab2 wt beads, Bodipy-GTP binding; GTP binding activity, % at 10 µM; 190,000 tested, 0.19% active; AID 760, 2007;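 active means GTP binding activity at least 20 points away from 100%, either lowered or raised; inconclusive means signal likely due to the compound's own green fluorescence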;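 further: 0% = beads with excess unlabeled GTP and 100% = no-compound control corrected for plate trend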
Cdc42 wt: modulators of GTP binding to wildtype Cdc42, primary screen, biochemical, multiplex bead flow cytometry, Bodipy-GTP | GST-Cdc42 beads; actives lie on both sides | percent activity (GTP binding), % at 10 µM | 190,000 tested, 0.2% active | AID 761, 2007;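 active means percent activity GTP binding at least 20 points away from the 100% baseline, either down as inhibitor or up as activator; inconclusive means compound flagged as likely green fluorescent from well-wide comparison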;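 further: median bead fluorescence of bound Bodipy-FL-GTP at 100 nM; 0% = excess unlabeled GTP control and 100% = no compound control; below 100% means less GTP binding so inhibitor and above means activator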
Target sequence (P60953 whole entry, looked up): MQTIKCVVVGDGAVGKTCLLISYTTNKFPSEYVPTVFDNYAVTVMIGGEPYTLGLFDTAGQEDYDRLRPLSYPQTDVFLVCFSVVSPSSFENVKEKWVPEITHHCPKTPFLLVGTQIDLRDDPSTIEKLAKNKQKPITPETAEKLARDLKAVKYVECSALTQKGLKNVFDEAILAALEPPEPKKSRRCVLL
Rac1 wt GTP bind: wildtype Rac1 GTP binding modulators, primary screen, biochemical, GST-Rac1 beads, flow cytometry, multiplex; GTP binding activity (% of control), % at 10 µM; Ras-related C3 botulinum toxin substrate 1 (Homo sapiens), P63000; fluorescent GTP binding; actives lie on both sides; 0 = cold GTP competed, 100 = untreated; 190,000 tested, 0.27% active; AID 757, 2007;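 active means GTP binding activity at least 20 points away from the 100% control level, either lower or higher; inconclusive means compound flagged as likely green fluorescent, judged across all proteins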
* hit, by the source's call; ? = inconclusive; [ ] = another dose, or the depositor's remark.

SMILES	Rab7 wt GTP bind	Rac1 act GTP bind	HRas wt GTP bind	Rab2 wt GTP	Cdc42 wt	Rac1 wt GTP bind
Cc1cccc(/C=N/N(CCO)C2=NS(=O)(=O)c3ccccc32)c1	92	84	80	81	82	68*
CCc1ccccc1NC(=O)N1C2CCCC1CC(NC(C)=O)C2 (centres undefined)	95	107	104	108	126*[activator]	139*[activator]
CC(SC(=S)N(C)Cc1cccs1)C(=O)O (centres undefined)	136*[activator]	144*[activator]	140*[activator]	140*[activator]	168*[activator]	196*[activator]
O=C(NCCCn1ccnc1)c1cc2c(ccc3ccccc32)o1	100	95	97	98	97	95
COc1cccc(C2CC(c3ccccc3)Nc3ncnn32)c1 (centres undefined)	98	102	103	106	113	123*[activator]
Cc1ccccc1Nc1nc(NCc2ccco2)c2ccccc2n1	99	98	102	101	100	100
O=C(O)C1C2C=CC(C2)C1C(=O)N1CCOCC1 (centres undefined)	22*	37*	43*	36*	39*	33*
Cc1ccc(S(=O)(=O)N2CC3(C)CN(S(=O)(=O)c4ccc(C)cc4)CC(C)(C2)C3O)cc1 (centres undefined)	104	101	101	100	126*[activator]	108
COc1cc2[nH]c(=O)n(CCC(=O)NCCC(C)C)c(=O)c2cc1OC	101	98	101	100	103	107
CCN(CC)S(=O)(=O)c1ccc2oc(C(=O)N3CCCCCC3)c(C)c2c1	103	101	109	109	112	107
OC(COc1ccc2ccccc2c1)Cn1ccnc1 (centres undefined)	97	96	98	97	98	98
CCN1C(c2ccccc2)=C(c2ccccc2)S/C1=C/C=C1\SC(=S)N(C)C1=O	72*	69*	66*	71*	67*	71*
CCn1c(=N)c(S(=O)(=O)c2ccc(C)cc2)cc2c(=O)n3ccccc3nc21	95	90	84	84	81	74*
Cc1cc(/C=c2\sc3nc4ccccc4n3c2=O)c(C)n1-c1ccc(C(=O)O)cc1	94	76*	88	85	78*	81
COc1cc2[nH]c(=S)nc(NCc3cccs3)c2cc1OC	90	81	63*	66*	61*	60*
N=c1c(C(=O)NCc2ccco2)cc2c(=O)n3ccccc3nc2n1CCc1ccccc1	91	87	77*	75*	80	72*
Cc1ccc(-n2c(SCC(N)=O)nnc2-c2cccnc2)c(C)c1	105	100	101	104	102	107
Cc1c(C(=O)N2CCc3ccccc3C2)oc2ccc(S(=O)(=O)N3CCCCCC3)cc12	108	108	111	112	105	131*[activator]
CCC(CC)C(=O)Nc1ccc(C)cc1O	103	98	98	97	97	98
CN(C)c1cccc2c(/C=N/O)ccc(N(C)C)c12	96	93	95	98	95	94
Cc1ccc2nc3ccc(N4CCCC4)nn3c(=O)c2c1	103	100	104	106	107	106
COc1ccc(C2=Nn3c(nnc3-c3ccccc3)SC2)cc1OC	93	90	80	82	80	78*
CCOC(=O)COc1ccc(C(=O)CC)cc1OC	104	97	99	100	96	99
Cc1ccc(/C=C(\CCC(=O)O)c2nc3ccccc3s2)cc1[N+](=O)[O-]	87	78*	86	79*	83	83
Cc1ccc(S(=O)(=O)/N=C(\N)Nc2nc(C)c3ccccc3n2)cc1	100	98	96	94	92	95
SMILES	Rab7 wt GTP bind	Rac1 act GTP bind	HRas wt GTP bind	Rab2 wt GTP	Cdc42 wt	Rac1 wt GTP bind
CCN1CCN(c2nc3c(c(=O)n(C)c(=O)n3C)n2Cc2cccc3ccccc23)CC1	102	101	108	111	116	120*[activator]
COc1cc(/C=N/NC(=O)C(Cc2c[nH]c3ccccc23)NC(=O)OCc2ccccc2)cc([N+](=O)[O-])c1O (centres undefined)	83	82	80	77*	83	78*
O=c1c2ccccc2nc2c3ccccc3c(NCc3cccnc3)nn12	86	84	75*	72*	72*	69*
CCN1CCN(C(C(=O)NC2CCCCC2)c2ccc(Cl)cc2)CC1 (centres undefined)	86	90	91	89	94	91
CCn1c(=N)c(S(=O)(=O)c2ccccc2)cc2c(=O)n3ccccc3nc21	95	94	91	89	88	87
C=CCn1c(=NC(=O)c2ccccc2[N+](=O)[O-])sc2cc(S(C)(=O)=O)ccc21	100	97	95	97	99	100
O=C(COc1ccccc1[N+](=O)[O-])Nc1ccc(N2CCN(C(=O)c3cccs3)CC2)cc1	97	94	96	95	95	98
CSC1=N/C(=C\c2ccc(C)cc2)C(=O)S1	98	99	105	104	107	103
COc1cccc2c(SCC(=O)N/N=C/c3ccc(O)cc3O)cc(C)nc12	85	83	72*	66*	66*	66*
CCNC(=O)COC(=O)COc1ccc(Cl)cc1C	98	100	101	102	102	105
CCN(CC)c1ccc2c(c1)oc(=O)c1c(Cl)cc(=O)oc12	93	78*	89	89	88	87
CSc1ccccc1NC(=O)Cn1nc([N+](=O)[O-])cc1C	94	94	95	95	94	96
CCN1C(=O)/C(=C/C=C2/Sc3ccc4ccccc4c3N2CCO)SC1=S	81	83	78*	84	78*	75*
O=C(O)/C=C/C(=O)Nc1cccnc1	20*	34*	38*	31*	31*	34*
C/C(=N\NC(=O)c1ccc(Cl)c(S(=O)(=O)Nc2ccccc2Cl)c1)c1ccncc1	91	87	87	86	86	73*
